Results on 36 sequences are retold here after the OligoGym collection.
Also: reference of the scale not given here.

One assay addresses STX17. In words: pooled miR-30 sensor sort-seq; sequence = guide strand. The following applies: shRNA.
Take TTCATCATTAAATTGCTTCTTA: the sensor-assay potency score (higher = more potent) is 0.611.
Same read-out and setting: next, TTCTTTAACAGGATCTATCATT: -0.828; TAGTATGAAATGCTCCACCAAC: -1.07.
TTGACATGGTCTGCAATGCTGT registered a sensor-assay potency score (higher = more potent) of -0.961.
The same measure, in the same setting: the result for AATGCTGTCAATCTTCTCCTGC reads 0.00387; that for TATATCTGAGTCAAACTCTGAG, 0.23.
Same read-out and setting: the result for TTCTTCATCATTAAATTGCTTC reads 0.0874.
Same read-out and setting: the result for TACTTCTCAATATTTATCTGGT reads 0.329; that for TTCTGCAGCATTTTGATCTTGA, 0.632.
In turn, TTTGTATCAATTTTCCACCTGT had a sensor-assay potency score (higher = more potent) of 0.455.
The same measure, in the same setting: next, TTCTACACATCTCAAGTCCTTA: 0.0253.
The same measure, in the same setting: next, TCAAACTCTGAGAACTAGCTTC: 0.0575.

In the next assay the target is STYK1. Described as above. The following applies: shRNA.
TTGAGTTCTTTGTTCTCTGATA showed a sensor-assay potency score (higher = more potent) of -1.2.
The same measure, in the same setting: next, TTTAATGGCAGCTTCTAGGCGC: 0.0946.
The sequence TTCATGATACTGTACATGGTAT showed a sensor-assay potency score (higher = more potent) of -0.548.
Take ATCCATAGTCATCACATCCCGC: the sensor-assay potency score (higher = more potent) was -0.719.
The same measure, in the same setting: the result for TATGTCTTAGCTCAGGATGTGT reads -0.84; that for TAGAAGAGGCTCTCCACTCTGA, 0.202; that for TTGAGGTCCAGAACGCTGCTGT, 0.125.
On the same count and under the same terms, the result for ATAGTCATCACATCCCGCCGAC reads -0.512.
Still for that read-out and setting: next, ATAGTAACCAACAAAGTTGGGA: 0.0523.
With TTGTTCTCTGATAAAAAGCCAC, the sensor-assay potency score (higher = more potent) was -1.1.
TTGAGAATAACACTCTTGGGCT gave a sensor-assay potency score (higher = more potent) of -0.459.
As for TATTCCTTCATTTCATTCCAAA, the sensor-assay potency score (higher = more potent) is -1.26.

The target in the next assay is STYX. The assay is described as above. The following applies: shRNA.
On to TTGCTTCAATATTTTGTCGTAT, for which the sensor-assay potency score (higher = more potent) was -0.787.
Same read-out and setting: the result for TGTAGTACAGGTAGCTTGCTTT reads -0.453.
As to TAGCAGATGAATATGGGCCTAA, the sensor-assay potency score (higher = more potent) is -0.352.
Still for that read-out and setting: the result for TAAATATCTAAATAACTGCTGA reads -0.29; that for TTCTGTAGTACAGGTAGCTTGC, -0.197.
TAGAAATTCACACTCTATGATG showed a sensor-assay potency score (higher = more potent) of -0.976.
Still for that read-out and setting: next, TAAAATTTCCTGCATCTCTCGT: -0.395; TTGCTTTTCATAGCAGATGAAT: -1.47; TAATACAAAATCTTCTTTCTTG: 0.259.
Still for that read-out and setting: next, TAGGGTAGGTCCACTCCTCGGC: 0.0939.
TTTCTGTAGTACAGGTAGCTTG yielded a sensor-assay potency score (higher = more potent) of -1.
Still for that read-out and setting: next, TTCTTTCTTGAACATAAGCAAA: -1.59.
